Results reported in the antibiotic and cytotoxicity screens of Wong et al. (2023).
The campaign covered roughly 39,000 compounds. About 1,500 (3.8%) were called active. Only a selection was taken, and actives are over-represented in it overall.

Each compound was assayed on HSkMC (human skeletal muscle cells) (assay: cytotoxicity call (relative viability < 0.9)). Settings: 10 µM.
In the case of Oc1ccc([C@@H]2C=CCC2)cc1, the cytotoxicity call is reported as “inactive”.
With COc1ccc(NC(=O)Nc2ccc3c(c2)C(=O)N([C@H](C)CO)C[C@H](C)[C@@H](CN(C)Cc2ccc(-c4ccccc4)cc2)O3)cc1 the cytotoxicity call was “inactive”.
With C[C@@H]1CCCCO[C@H](CN(C)C(=O)C2CCCCC2)[C@H](C)CN([C@@H](C)CO)C(=O)c2cc(NS(=O)(=O)c3ccc(Cl)cc3)ccc2O1 the cytotoxicity call was “active”.
For C[C@H]1CN([C@@H](C)CO)C(=O)c2cc(C#Cc3ccncc3)cnc2O[C@@H]1CN(C)S(=O)(=O)c1ccccc1F, the cytotoxicity call was “inactive”.
C=CC(C)(O)CCC=C(C)C (configuration not stated) was tested, and the cytotoxicity call was “inactive”.
In the case of C[C@H](CO)N1C[C@H](C)[C@H](CN(C)Cc2ccc(C(=O)O)cc2)OCCCC[C@H](C)Oc2ccc(NC(=O)Nc3ccccc3)cc2C1=O, the cytotoxicity call is reported as “inactive”.
For Cc1cc(Nc2ncc(Cl)c(Nc3ccccc3S(=O)(=O)C(C)C)n2)c(OC(C)C)cc1C1CCNCC1, the cytotoxicity call was “active”.
For C[C@H]1CN([C@@H](C)CO)C(=O)c2cccc(NC(=O)C3CCOCC3)c2O[C@H]1CN(C)Cc1ccccc1, the cytotoxicity call was “inactive”.
Cn1c2c(c(=S)[nH]c1=O)CCC2 was tested, and the cytotoxicity call was “inactive”.
For C[C@H]1CCCCO[C@H](CN(C)Cc2ccc(Cl)c(Cl)c2)[C@@H](C)CN([C@@H](C)CO)C(=O)c2cc(NC(=O)Cc3ccccc3)ccc2O1, the cytotoxicity call was “inactive”.
In the case of C[C@H](CO)N1C[C@H](C)[C@H](CN(C)C(=O)Nc2ccc(C(F)(F)F)cc2)Oc2ccc(NC(=O)Nc3ccc(C(F)(F)F)cc3)cc2C1=O, the cytotoxicity call is reported as “inactive”.
For COc1ccc2c3c([nH]c2c1)[C@@H](CO)N(C[C@]13CCN(CC1)CC1CCCCC1)C(=O)Nc1c(noc1C)C, the cytotoxicity call was “inactive”.
For C[C@H](CO)N1C[C@H](C)[C@@H](CN(C)Cc2ccc(C(F)(F)F)cc2)Oc2ccc(NC(=O)Nc3ccc4c(c3)OCO4)cc2CC1=O, the cytotoxicity call was “active”.
With C[C@@H]1CN([C@@H](C)CO)C(=O)c2cc(NC(=O)Nc3ccccc3)ccc2O[C@@H](C)CCCCO[C@H]1CN(C)S(=O)(=O)c1ccccc1F the cytotoxicity call was “inactive”.
For C[C@@H]1CN([C@H](C)CO)C(=O)c2cc(NC(=O)c3ccncc3)ccc2O[C@@H](C)CCCCO[C@@H]1CN(C)C(=O)Nc1cccc2ccccc12, the cytotoxicity call was “inactive”.
For C[C@@H]1CCCCO[C@H](CN(C)Cc2ccncc2)[C@@H](C)CN([C@H](C)CO)C(=O)c2cc(NC(=O)NC3CCCCC3)ccc2O1, the cytotoxicity call was “inactive”.
Cn1nc(-c2ccccn2)nc2c(=O)n(C)c(=O)nc1-2 was tested, and the cytotoxicity call was “active”.
With CCCNC(=O)N1C[C@@H](O)COC[C@H]2O[C@H](CC(=O)NCc3ccncn3)CC[C@@H]21 the cytotoxicity call was “inactive”.
In the case of C[C@H]1O[C@@H](O[C@H]2CC[C@@]3(C)[C@@H](CC[C@@]4(C)[C@@H]3CC=C3[C@H]5C[C@](C)(C(=O)O)CC[C@]5(C(=O)O[C@H]5O[C@@H](CO)[C@@H](O)[C@@H](O)[C@@H]5O)CC[C@@]34C)[C@@]2(C)CO)[C@@H](O)[C@@H](O[C@H]2O[C@@H](CO)[C@@H](O)[C@@H](O)[C@@H]2O)[C@@H]1O, the cytotoxicity call is reported as “inactive”.
With C[C@@H]1CCCCO[C@@H](CN(C)S(C)(=O)=O)[C@@H](C)CN([C@@H](C)CO)C(=O)c2cc(NS(=O)(=O)c3ccccc3)ccc2O1 the cytotoxicity call was “inactive”.
C[C@H]1CN([C@@H](C)CO)S(=O)(=O)c2ccc(C#CCC3CCCC3)cc2O[C@@H]1CN(C)C(=O)c1cnccn1 was tested, and the cytotoxicity call was “inactive”.
For C[C@H]1CN([C@@H](C)CO)C(=O)c2cc(NC(=O)C3CCCCC3)ccc2O[C@@H]1CN(C)Cc1ccc(-c2ccccc2)cc1, the cytotoxicity call was “inactive”.
O=C(C[C@@H]1C[C@@H]2c3cc(NC(=O)C4CCOCC4)ccc3O[C@@H]2[C@@H](CO)O1)NCc1ccc2c(c1)OCO2 was tested, and the cytotoxicity call was “inactive”.
In the case of CC(C)NC(=O)Nc1cccc2c1O[C@H](CN(C)Cc1ccc3c(c1)OCO3)[C@@H](C)CN([C@H](C)CO)C2=O, the cytotoxicity call is reported as “inactive”.
With C[C@@H]1CN([C@H](C)CO)C(=O)Cc2cc(NC(=O)Nc3cccc4ccccc34)ccc2O[C@H]1CN(C)Cc1ccncc1 the cytotoxicity call was “inactive”.
In the case of C[C@H]1CN([C@@H](C)CO)C(=O)Cc2cc(NC(=O)CCC(F)(F)F)ccc2O[C@H]1CN(C)S(=O)(=O)c1cccs1, the cytotoxicity call is reported as “inactive”.
In the case of CN1CCN(C(=O)C[C@H]2C=C[C@H](NC(=O)Cc3ccccn3)[C@H](CO)O2)CC1, the cytotoxicity call is reported as “inactive”.
C[C@@H]1CCCCO[C@H](CN(C)S(=O)(=O)c2ccccc2)[C@H](C)CN([C@@H](C)CO)C(=O)c2cc(NS(=O)(=O)c3ccc(Cl)cc3)ccc2O1 was tested, and the cytotoxicity call was “inactive”.
In the case of C=CCC[C@H](Cc1ccc(F)cc1)C(=O)OC[C@@H](NC(=O)[C@H](CC=C)CC(=O)N(CCO)Cc1ccccc1)c1ccccc1, the cytotoxicity call is reported as “inactive”.
In the case of COCC(=O)N1CC(C)(C)c2cc(-c3csc(NC(=O)c4ccc(F)c(OC(F)(F)F)c4)n3)ccc21, the cytotoxicity call is reported as “inactive”.
With Cc1noc(C)c1NC(=O)Nc1ccc2c(c1)C(=O)N([C@@H](C)CO)C[C@@H](C)[C@H](CN(C)C(=O)Nc1cccc3ccccc13)OCCCC[C@@H](C)O2 the cytotoxicity call was “active”.
For C[C@H](CO)N1C[C@H](C)[C@H](CN(C)C(=O)Nc2ccc(-c3ccccc3)cc2)OCc2ccccc2-c2c(n(C)c3ccccc23)C1=O, the cytotoxicity call was “active”.
With C[C@@H]1CN([C@@H](C)CO)S(=O)(=O)c2ccc(C#Cc3ccncc3)cc2O[C@H]1CN(C)C(=O)Nc1ccc2c(c1)OCO2 the cytotoxicity call was “active”.
Cc1noc(C)c1S(=O)(=O)Nc1ccc2c(c1)CC(=O)N([C@@H](C)CO)C[C@@H](C)[C@@H](CN(C)Cc1ccccc1)O2 was tested, and the cytotoxicity call was “inactive”.
C[C@@H]1CN([C@@H](C)CO)C(=O)c2cccc(NS(=O)(=O)c3cn(C)cn3)c2O[C@@H]1CN(C)S(=O)(=O)c1ccccc1 was tested, and the cytotoxicity call was “inactive”.
CN1C(=O)c2cc(NC(=O)c3cnccn3)ccc2OC[C@@H]2O[C@H](CC(=O)N[C@H]3CCN(Cc4ccccc4)C3)CC[C@@H]21 was tested, and the cytotoxicity call was “inactive”.
With C[C@@H]1CN([C@@H](C)CO)C(=O)Cc2cc(NC(=O)Nc3ccccc3)ccc2O[C@@H]1CN(C)C(=O)Nc1ccc(C(F)(F)F)cc1 the cytotoxicity call was “inactive”.
With C[C@H](CO)N1C[C@H](C)[C@@H](CN(C)Cc2ccncc2)Oc2ccc(NS(=O)(=O)c3ccc(F)cc3)cc2C1=O the cytotoxicity call was “inactive”.
For C[C@@H]1CCCCO[C@@H](CN(C)C(=O)Nc2ccc(C(F)(F)F)cc2)[C@@H](C)CN([C@H](C)CO)C(=O)c2cc(NC(=O)Nc3cccc4ccccc34)ccc2O1, the cytotoxicity call was “inactive”.
With C[C@H]1CN([C@@H](C)CO)C(=O)Cc2cc(NC(=O)C3CC3)ccc2O[C@H]1CN(C)S(=O)(=O)c1cn(C)cn1 the cytotoxicity call was “inactive”.
CN(C)CCCCNC(=O)[C@H]1C[C@H]2C(=O)N3CCC[C@H]3C(=O)N2[C@H]1c1cccc(OCCO)c1 was tested, and the cytotoxicity call was “inactive”.
With C[C@@H]1CN([C@@H](C)CO)C(=O)Cc2cc(NC(=O)Nc3ccc(C(F)(F)F)cc3)ccc2O[C@H]1CN(C)CC1CCCCC1 the cytotoxicity call was “active”.
COc1ccc(S(=O)(=O)Nc2ccc3c(c2)C(=O)N([C@@H](C)CO)C[C@@H](C)[C@@H](CN(C)Cc2ccc(-c4ccccc4)cc2)O3)cc1 was tested, and the cytotoxicity call was “active”.
In the case of C[C@@H]1CN([C@@H](C)CO)C(=O)c2cc(NC(=O)NC3CCCCC3)ccc2O[C@@H](C)CCCCO[C@H]1CN(C)C(=O)Cc1ccccc1, the cytotoxicity call is reported as “inactive”.
OCc1ccccc1-n1cncn1 was tested, and the cytotoxicity call was “inactive”.
For Cc1noc(C)c1S(=O)(=O)Nc1ccc2c(c1)C(=O)N([C@H](C)CO)C[C@@H](C)[C@@H](CN(C)S(C)(=O)=O)OCCCC[C@H](C)O2, the cytotoxicity call was “inactive”.
For O=S1(=O)CCC(O)CC1, the cytotoxicity call was “inactive”.
In the case of C[C@@H]1CN([C@@H](C)CO)C(=O)Cc2cc(NC(=O)Nc3ccc(C(F)(F)F)cc3)ccc2O[C@@H]1CN(C)Cc1ccc(C(F)(F)F)cc1, the cytotoxicity call is reported as “active”.
In the case of Cc1noc(C)c1S(=O)(=O)Nc1ccc2c(c1)C(=O)N([C@@H](C)CO)C[C@H](C)[C@H](CN(C)Cc1ccccc1)O2, the cytotoxicity call is reported as “inactive”.
For Cc1ccc(S(=O)(=O)Nc2ccc3c(c2)C(=O)N([C@@H](C)CO)C[C@@H](C)[C@@H](CN(C)Cc2ccc(C(F)(F)F)cc2)OCCCC[C@H](C)O3)cc1, the cytotoxicity call was “inactive”.
For Cc1ccc(S(=O)(=O)Nc2ccc3c(c2)CC(=O)N([C@H](C)CO)C[C@@H](C)[C@H](CN(C)Cc2ccc(-c4ccccc4)cc2)O3)cc1, the cytotoxicity call was “active”.
For COc1ccc(C#Cc2ccc3c(c2)[C@@]2(C(=O)N3C(=O)N[C@@H](C)c3ccccc3)[C@H](c3ccc(OCCO)cc3)N3[C@H](c4ccccc4)[C@H](c4ccccc4)OC(=O)[C@H]3[C@@H]2C(=O)O)cc1, the cytotoxicity call was “active”.
In the case of NC(=O)c1nc2c(s1)CCNCC2, the cytotoxicity call is reported as “inactive”.
COc1ccc2c3c(n(c2c1)C)[C@H](CO)N(C[C@]13CCN(CC1)C(=O)CN(C)C)S(=O)(=O)C was tested, and the cytotoxicity call was “inactive”.
C[C@@H]1CCCCO[C@@H](CN(C)C(=O)NC2CCCCC2)[C@H](C)CN([C@@H](C)CO)C(=O)c2cc(NC(=O)Cc3ccccc3)ccc2O1 was tested, and the cytotoxicity call was “inactive”.
For CC(C)NC(=O)Nc1ccc2c(c1)C(=O)N(C)[C@H]1CC[C@H](CC(=O)NCc3ccc(F)cc3)O[C@H]1CO2, the cytotoxicity call was “inactive”.
